The experiment has as its system TYKNU. Description: fractional viability relative to vehicle; TYKNU is a high-grade serous ovarian cancer line; higher = less growth inhibition. Conditions: 72 h. The gist of the method:
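TYKNU control cells or lentiCRISPRv2 knockout derivatives were plated at 500 cells per well in duplicate into drug-stamped 384-well plates holding a ~2100-compound library at 2 or 10 μM. Culture was in RPMI 1640 with 10% FBS at 37 °C in 5% CO2, with 72 h of drug treatment. Viability was measured by Cell Titer Glo luminescence, and the averaged duplicate treatment wells were normalised to duplicate control wells at the same plate position.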

[1] abbreviates: 2uM, genotype: DNM1L knockout (sgDNM1L #1).
Setting [2] is: 2uM, genotype: sgCTRLA1 (non-targeting control).
[3] abbreviates: 10uM, genotype: DNM1L knockout (sgDNM1L #1).
The mark [4] stands for this setting: 10uM, genotype: sgCTRLA1 (non-targeting control).

Molecules are shown by their SMILES. Structures can show the parent of a compound that is named as a salt. Over roughly 2,000 compounds, “fractional viability relative to vehicle” has its median near 0.91; the lowest 2% begin near 0.045. For the sample, the lowest values were picked, then their nearest neighbours and some compounds at random.

For the compound `Cc1ccc(NC(=O)c2ccc(CN3CC[C@H](N(C)C)C3)c(C(F)(F)F)c2)cc1Nc1nccc(-c2cncnc2)n1` [Bafetinib (INNO-406)], the fractional viability runs as follows: under setting [1], 0.684; under setting [2], 0.569; under setting [3], 0.0871; under setting [4], 0.0998.

`CCN1CCN(Cc2ccc(C(=O)Nc3ccc(C)c(Oc4ccc5c(c4)CC(=O)N5)c3)cc2C(F)(F)F)CC1`: the fractional viability stood at 0.704 under setting [1], 0.758 under setting [2], 0.477 under setting [3] and 0.756 under setting [4].

In the case of `CC(C)n1nc(-c2ccc3oc(N)nc3c2)c2c(N)ncnc21`, the fractional viability by setting is: under setting [1], 0.194; under setting [2], 0.191; under setting [3], 0.181; under setting [4], 0.171.

Take `Cc1nc(N(C)C(=O)Cc2ccc(-c3ccccn3)cc2)sc1S(N)(=O)=O` [Pritelivir (BAY 57-1293)]: the fractional viability came out at 0.897 under setting [1], 0.947 under setting [2], 0.855 under setting [3] and 0.818 under setting [4].

As for `COc1cccc(C=NCCN=Cc2cccc(OC)c2[O-])c1[O-].[Cl-].[Mn+3]`, the fractional viability is, setting by setting: under setting [1], 0.805; under setting [2], 0.978; under setting [3], 0.756; under setting [4], 0.897.

Turning to `Cc1nc2ccc(-n3ncc(C(=O)c4cc5ccccc5[nH]4)c3N)cc2[nH]1`, the fractional viability turned out to be 0.935 under setting [1], 0.923 under setting [2], 0.958 under setting [3] and 0.819 under setting [4].

As to `Cc1ccc(NC(=O)C2(c3ccc4c(c3)OC(F)(F)O4)CC2)nc1-c1cccc(C(=O)O)c1` [VX-809 (Lumacaftor)], the fractional viability stood at 0.94 under setting [1], 1.12 under setting [2], 0.933 under setting [3] and 1.06 under setting [4].

With `CCO[C@@H]1OC(=O)C[C@@H]1NC(=O)[C@@H]1CCCN1C(=O)[C@@H](NC(=O)c1ccc(N)c(Cl)c1)C(C)(C)C`, the fractional viability runs as follows: under setting [1], 0.968; under setting [2], 1.18; under setting [3], 0.898; under setting [4], 1.09.

As to `CCC1C/C(=C\c2cccnc2)C(=O)/C(=C/c2cccnc2)C1` (configuration not stated), the fractional viability is, setting by setting: under setting [1], 0.104; under setting [2], 0.0876; under setting [3], 0.0563; under setting [4], 0.0253.

`COc1cc2c(cc1OC)[C@@H]1Cc3ccc(OC)c(OC)c3CN1CC2` [Rotundine] registered a fractional viability under setting [1] of 1.17, a fractional viability under setting [2] of 1.06, a fractional viability under setting [3] of 1.18 and a fractional viability under setting [4] of 1.01.

Take `CC[C@]12C=CCN3CC[C@@]4(c5cc([C@@]6(C(=O)OC)C[C@@H]7C[C@@H](C(C)(F)F)CN(Cc8c6[nH]c6ccccc86)C7)c(OC)cc5N(C)[C@H]4[C@@](O)(C(=O)OC)[C@@H]1OC(C)=O)[C@@H]32` [Vinflunine Tartrate]: the fractional viability was found to be 0.191 under setting [1], 0.144 under setting [2], 0.142 under setting [3] and 0.114 under setting [4].

On to `O=C(CCCCCN1C(=O)c2cccc3cccc(c23)C1=O)NO` [Scriptaid], for which the fractional viability was 0.411 under setting [1], 0.51 under setting [2], 0.108 under setting [3] and 0.109 under setting [4].

As to `O=C(O)C1=C[C@@H](O)[C@@H](O)[C@H](O)C1` [Shikimic Acid], the fractional viability by setting is: under setting [1], 0.996; under setting [2], 1.17; under setting [3], 0.84; under setting [4], 1.06.

`COCC[n+]1c2c(n(Cc3cnccn3)c1C)C(=O)c1ccccc1C2=O` [YM155 (Sepantronium Bromide)] showed a fractional viability under setting [1] of 0.0411, a fractional viability under setting [2] of 0.0393, a fractional viability under setting [3] of 0.0214 and a fractional viability under setting [4] of 0.0241.

As to `COc1cc2ncnc(Sc3nnc(C)s3)c2cc1OC`, the fractional viability stood at 0.747 under setting [1], 0.866 under setting [2], 0.0591 under setting [3] and 0.0581 under setting [4].

In the case of `O=C(C[S+]([O-])Cc1ccco1)NC/C=C\COc1cc(CN2CCCCC2)ccn1` (configuration not stated) [Lafutidine], the fractional viability was 1 under setting [1], 1.2 under setting [2], 0.826 under setting [3] and 1.06 under setting [4].

In the case of `O=C([O-])c1ccccc1O.[Na+]` [Sodium salicylate], the fractional viability is, setting by setting: under setting [1], 1.08; under setting [2], 1.09; under setting [3], 0.913; under setting [4], 1.03.

For the compound `CN1CCN(c2ccc3nc(-c4c(N)c5c(F)cccc5[nH]c4=O)[nH]c3c2)CC1` [Dovitinib (TKI-258, CHIR-258)], the fractional viability under setting [1] worked out at 0.523, the fractional viability under setting [2] came to 0.465, the fractional viability under setting [3] is 0.119 and the fractional viability under setting [4] was found to be 0.0963.

In the case of `CN1CCN(c2ccc3nc(-c4c(N)c5c(F)cccc5[nH]c4=O)[nH]c3c2)CC1` [Dovitinib (TKI258) Lactate], the fractional viability under setting [1] worked out at 0.398, the fractional viability under setting [2] was determined as 0.423, the fractional viability under setting [3] came to 0.0366 and the fractional viability under setting [4] came out at 0.0252.

On to `O=C(O)c1ccc(N2C(=O)/C(=C\c3ccc(-c4ccc([N+](=O)[O-])cc4)o3)C=C2c2ccccc2)cc1`, for which the fractional viability by setting is: under setting [1], 0.851; under setting [2], 0.873; under setting [3], 0.899; under setting [4], 0.776.

Regarding `O=c1ncccn1[C@@H]1O[C@H](CO)[C@@H](O)[C@H]1O` [Zebularine], the fractional viability by setting is: under setting [1], 0.97; under setting [2], 1.06; under setting [3], 0.676; under setting [4], 0.938.

For `O=C(Nc1ccccc1)N1CCN(c2nc(-c3ccccc3)ns2)CC1`, the fractional viability under setting [1] is 1.06, the fractional viability under setting [2] amounted to 1.14, the fractional viability under setting [3] was 0.828 and the fractional viability under setting [4] was determined as 0.976.

On to `COc1cc2c(Oc3ccc(NC(=O)C4(C(=O)Nc5ccc(F)cc5)CC4)cc3F)ccnc2cc1OCCCN1CCOCC1`, for which the fractional viability under setting [1] worked out at 0.628, the fractional viability under setting [2] was 0.631, the fractional viability under setting [3] was determined as 0.0524 and the fractional viability under setting [4] worked out at 0.0418.

On to `COc1cc2c(Nc3ccc(NC(=O)c4ccccc4)cc3)ncnc2cc1OCCCN1CCOCC1`, for which the fractional viability runs as follows: under setting [1], 0.862; under setting [2], 0.959; under setting [3], 0.266; under setting [4], 0.22.

Turning to `COc1cc2nccc(Oc3ccc(NC(=O)C4(C(=O)Nc5ccc(F)cc5)CC4)cc3)c2cc1OC`, the fractional viability is 1.15 under setting [1], 1.17 under setting [2], 0.615 under setting [3] and 0.64 under setting [4].

For the compound `CCN(C(=O)c1c(O)c2c(Cl)cccc2n(C)c1=O)c1ccccc1` [Laquinimod], the fractional viability amounted to 1.22 under setting [1], 1.14 under setting [2], 0.958 under setting [3] and 1.08 under setting [4].

Consider `CC[C@H](Nc1ncnc2[nH]cnc12)c1nc2cccc(F)c2c(=O)n1-c1ccccc1` [CAL-101 (Idelalisib, GS-1101)], for which the fractional viability by setting is: under setting [1], 0.947; under setting [2], 1.11; under setting [3], 0.863; under setting [4], 0.971.

Consider `CN(C)CC(=O)Nc1ccc2[nH]c(=O)c3ccccc3c2c1`, for which the fractional viability amounted to 0.84 under setting [1], 1.06 under setting [2], 0.74 under setting [3] and 1.03 under setting [4].

The record behind these values is the supplement of paper PMC5919970.
